Laboratory results taken from PubChem BioAssay AID1159580 (chemical genetic matrix, 2015).
Screen size: about 5,500 compounds; about 2,000 (36%) were called active. Roughly 18% stayed inconclusive and do not appear here. Rule as the data show it: active = normalized growth mostly below about 0.91 (no sharp cut-off); inconclusive = no clear call, values can overlap the other calls; inactive = mostly above about 0.92. Some of the results follow.

Test: chemical genetic growth profiling, strain panel (AID 1159580);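 also: tested at 20 µM; growth read once vehicle control cultures reached saturation at 30 °C; 1 = growth at the plate median or of vehicle wells; lower values mean less growth of the strain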
Conditions: growth OD

Measured: normalized growth

N#C/C(=C\c1ccc(O)cc1)C(=O)O
inactive: S. cerevisiae deletion strains, locus YJR075W, strain HOC1, stronger effect = lower value 0.979 | S. cerevisiae deletion strains, locus YKL009W, strain mrt4, stronger effect = lower value 0.963 | S. cerevisiae deletion strains, locus YKL068W, stronger effect = lower value 0.999 | S. cerevisiae deletion strains, locus YKL085W, strain MDH1 (second series), stronger effect = lower value 0.973 | S. cerevisiae deletion strains, locus YKL085W, strain MDH1, stronger effect = lower value 0.973 | S. cerevisiae deletion strains, locus YKL160W, strain elf1, stronger effect = lower value 0.988 | S. cerevisiae deletion strains, locus YKL190W, strain CNB1, stronger effect = lower value 0.992 | S. cerevisiae deletion strains, locus YKR001C, strain vps1, stronger effect = lower value 1.01 | S. cerevisiae deletion strains, locus YKR026C, strain gcn3, stronger effect = lower value 0.97 | S. cerevisiae deletion strains, locus YKR091W, strain srl3, stronger effect = lower value 0.994 | S. cerevisiae deletion strains, locus YLL001W, strain dnm1, stronger effect = lower value 0.994 | S. cerevisiae deletion strains, locus YLL026W, stronger effect = lower value 1.01 | S. cerevisiae deletion strains, locus YLL041C, strain sdh2, stronger effect = lower value 0.995 | S. cerevisiae deletion strains, locus YLR027C, strain aat2, stronger effect = lower value 1.01 | S. cerevisiae deletion strains, locus YLR039C, strain RIC1, stronger effect = lower value 0.981 | S. cerevisiae deletion strains, locus YLR058C, strain SHM2, stronger effect = lower value 0.979 | S. cerevisiae deletion strains, locus YLR102C, strain apc9, stronger effect = lower value 0.988 | S. cerevisiae deletion strains, locus YLR113W, strain HOG1, stronger effect = lower value 1.01 | S. cerevisiae deletion strains, locus YLR221C, strain rsa3, stronger effect = lower value 0.984 | S. cerevisiae deletion strains, locus YLR258W, strain gsy2, stronger effect = lower value 1 | S. cerevisiae deletion strains, locus YLR262C, strain YPT6 (second series), stronger effect = lower value 0.993 | S. cerevisiae deletion strains, locus YLR262C, strain YPT6, stronger effect = lower value 0.97 | S. cerevisiae deletion strains, locus YLR268W, strain sec22, stronger effect = lower value 0.985 | S. cerevisiae deletion strains, locus YLR320W, strain mms22, stronger effect = lower value 1.03 | S. cerevisiae deletion strains, locus YLR330W, strain CHS5, stronger effect = lower value 0.992 | S. cerevisiae deletion strains, locus YLR342W, strain FKS1 (second series), stronger effect = lower value 1.07 | S. cerevisiae deletion strains, locus YLR342W, strain FKS1, stronger effect = lower value 1.01 | S. cerevisiae deletion strains, locus YLR357W, strain rsc2, stronger effect = lower value 0.989 | S. cerevisiae deletion strains, locus YLR370C, strain arc18, stronger effect = lower value 0.995 | S. cerevisiae deletion strains, locus YLR371W, strain rom2, stronger effect = lower value 1.01 | S. cerevisiae deletion strains, locus YLR384C, strain iki3, stronger effect = lower value 1 | S. cerevisiae deletion strains, locus YLR418C, strain cdc73, stronger effect = lower value 0.953 | S. cerevisiae deletion strains, locus YML016C, strain PPZ1, stronger effect = lower value 0.992 | S. cerevisiae deletion strains, locus YML032C, strain rad52, stronger effect = lower value 1.03 | S. cerevisiae deletion strains, locus YML120C, strain ndi1, stronger effect = lower value 0.994 | S. cerevisiae deletion strains, locus YML124C, strain tub3, stronger effect = lower value 0.999 | S. cerevisiae deletion strains, locus YMR058W, strain fet3, stronger effect = lower value 0.988 | S. cerevisiae deletion strains, locus YMR078C, strain ctf18, stronger effect = lower value 0.998 | S. cerevisiae deletion strains, locus YMR125W, strain sto1, stronger effect = lower value 0.96 | S. cerevisiae deletion strains, locus YMR129W, stronger effect = lower value 0.982 | S. cerevisiae deletion strains, locus YMR205C, strain PFK2, stronger effect = lower value 1.04 | S. cerevisiae deletion strains, locus YMR223W, strain ubp8, stronger effect = lower value 1.04 | S. cerevisiae deletion strains, locus YMR231W, strain pep5, stronger effect = lower value 1.01 | S. cerevisiae deletion strains, locus YMR263W, strain SAP30, stronger effect = lower value 0.962 | S. cerevisiae deletion strains, locus YMR307W, strain GAS1, stronger effect = lower value 1.12 | S. cerevisiae deletion strains, locus YNL067W, strain RPL9B, stronger effect = lower value 0.974 | S. cerevisiae deletion strains, locus YNL071W, strain lat1, stronger effect = lower value 0.998 | S. cerevisiae deletion strains, locus YNL128W, strain TEP1, stronger effect = lower value 0.927 | S. cerevisiae deletion strains, locus YNL153C, strain GIM3, stronger effect = lower value 0.953 | S. cerevisiae deletion strains, locus YNL183C, strain NPR1, stronger effect = lower value 0.993 | S. cerevisiae deletion strains, locus YNL209W, strain ssb2, stronger effect = lower value 0.997 | S. cerevisiae deletion strains, locus YNL233W, strain BNI4, stronger effect = lower value 0.997 | S. cerevisiae deletion strains, locus YNL248C, strain rpa49, stronger effect = lower value 0.963 | S. cerevisiae deletion strains, locus YNL250W, strain rad50, stronger effect = lower value 0.968 | S. cerevisiae deletion strains, locus YNL271C, strain bni1, stronger effect = lower value 1.01 | S. cerevisiae deletion strains, locus YNL298W, strain CLA4, stronger effect = lower value 1 | S. cerevisiae deletion strains, locus YNL307C, strain MCK1, stronger effect = lower value 1.03 | S. cerevisiae deletion strains, locus YNL322C, strain KRE1 (second series), stronger effect = lower value 0.996 | S. cerevisiae deletion strains, locus YNL322C, strain KRE1, stronger effect = lower value 0.977 | S. cerevisiae deletion strains, locus YNR049C, strain mso1, stronger effect = lower value 0.996 | S. cerevisiae deletion strains, locus YNR052C, strain pop2, stronger effect = lower value 1 | S. cerevisiae deletion strains, locus YOL006C, strain TOP1, stronger effect = lower value 0.912 | S. cerevisiae deletion strains, locus YOL012C, strain htz1 1.16 | S. cerevisiae deletion strains, locus YOL147C, strain pex11, stronger effect = lower value 0.998 | S. cerevisiae deletion strains, locus YOR001W, strain rrp6, stronger effect = lower value 0.982 | S. cerevisiae deletion strains, locus YOR061W, strain CKA2, stronger effect = lower value 0.954 | S. cerevisiae deletion strains, locus YOR069W, strain VPS5, stronger effect = lower value 0.992 | S. cerevisiae deletion strains, locus YOR070C, strain gyp1, stronger effect = lower value 1 | S. cerevisiae deletion strains, locus YOR080W, strain dia2, stronger effect = lower value 0.996 | S. cerevisiae deletion strains, locus YOR083W, strain WHI5, stronger effect = lower value 0.978 | S. cerevisiae deletion strains, locus YOR106W, strain vam3, stronger effect = lower value 0.997 | S. cerevisiae deletion strains, locus YOR136W, strain idh2, stronger effect = lower value 1 | S. cerevisiae deletion strains, locus YOR144C, strain elg1, stronger effect = lower value 0.993 | S. cerevisiae deletion strains, locus YOR184W, strain ser1, stronger effect = lower value 1.08 | S. cerevisiae deletion strains, locus YOR231W, strain MKK1, stronger effect = lower value 1.04 | S. cerevisiae deletion strains, locus YOR265W, strain rbl2, stronger effect = lower value 1 | S. cerevisiae deletion strains, locus YOR270C, strain vph1, stronger effect = lower value 0.989 | S. cerevisiae deletion strains, locus YOR290C, strain snf2, stronger effect = lower value 0.958 | S. cerevisiae deletion strains, locus YOR316C, strain cot1, stronger effect = lower value 0.985 | S. cerevisiae deletion strains, locus YPL051W, strain arl3, stronger effect = lower value 0.988 | S. cerevisiae deletion strains, locus YPL055C, strain LGE1, stronger effect = lower value 0.908 | S. cerevisiae deletion strains, locus YPL078C, strain atp4, stronger effect = lower value 0.971 | S. cerevisiae deletion strains, locus YPL106C, strain sse1, stronger effect = lower value 1 | S. cerevisiae deletion strains, locus YPL240C, strain hsp82, stronger effect = lower value 0.986 | S. cerevisiae deletion strains, locus YPL241C, strain CIN2, stronger effect = lower value 0.985 | S. cerevisiae deletion strains, locus YPL256C, strain CLN2, stronger effect = lower value 1.09 | S. cerevisiae deletion strains, locus YPR119W, strain clb2, stronger effect = lower value 1 | S. cerevisiae deletion strains, locus YPR141C, strain kar3, stronger effect = lower value 0.977 | S. cerevisiae deletion strains, locus YPR163C, strain tif3, stronger effect = lower value 1.01 | S. cerevisiae deletion strains, locus YPR167C, strain met16, stronger effect = lower value 0.984 | S. cerevisiae deletion strains, strain wtn01, stronger effect = lower value 0.977 | S. cerevisiae strains, strain wild type, stronger effect = lower value 0.983
